# Source: PubChem BioAssay (NCATS)
# Results filed as inconclusive are left out. The source made the active and inactive calls. Unless noted, calls follow the shape of the dose curve; as a rule, active = well fitted inhibition curve with a large enough effect; inconclusive = small, poorly fitted or top-dose-only effect; inactive = flat fitted curve, though single readings scatter.
# What was measured:
# [1] = qHTS drug screen for cell cycle checkpoint inhibitors in PARPi-resistant BRCA-mutant ovarian cancer cell lines. (AID 1963452; calls by dose curve); conditions: PEO1/OlaR viability, CellTiter-Glo luminescence, 96 h, stronger effect = lower value
# How it was run: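 PEO1, PEO4 and PEO1/OlaR ovarian cancer cells, 600 per well, exposed 96 h at 37C to a dilution series. Viability read by CellTiter-Glo luminescence, normalized to DMSO and empty wells; activity summarized as Z-AUC.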
# [2] = qHTS for identification of novel therapeutic agents for treatment of microphthalmiaassociated transcription factor (MiT) renal cell carcinoma (RCC) (AID 1963991; calls by dose curve; also: potency is read from the fitted curve at half-maximal effect;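 as to z-score: curves scaled with 100% = DMSO viability and 0% = empty wells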); conditions: CellTiter-Glo, 48 h; for z-score: stronger effect = lower value; for Potency: active = Z-AUC below -0.8 in all three lines
# How it was run: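 UOK109/UOK124/UOK145 (TFE3 fusions, three partners); 500 cells/well; MIPE v4.0, 1912 cpds, 11 conc.; 48 h, 37 C; CellTiter-Glo, 15 min RT; lum. Norm.: DMSO 100%, empty 0%.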
# [3] = qHTS profiling for inhibitors of Plasmodium falciparum proliferation (AID 504749); also: nearly all actives have a fitted effect of over 60% in size; also: potency is read from the fitted curve at half-maximal effect;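 as to activity, negative = inhibition: 0% = DMSO vehicle and full inhibition = artemisinin control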; conditions: P. falciparum in erythrocytes, SYBR Green DNA, 72 h
# How it was run: (§1)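 Three-day growth assay of blood-stage parasites in erythrocytes (0.3% parasitemia, 2.5% hematocrit) at 37 C, 5% CO2, quantified by SYBR Green DNA staining after overnight detergent lysis.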
# 3D7 = assay: as above; conditions: P. falciparum in erythrocytes, SYBR Green DNA, 72 h; series mostly up to 28.7 µM
# How it was run: as §1
# 7G8 = assay: as above; conditions: P. falciparum in erythrocytes, SYBR Green DNA, 72 h; series mostly up to 28.7 µM
# How it was run: as §1
# AA1029 = assay: as above; conditions: P. falciparum in erythrocytes, SYBR Green DNA, 72 h; series mostly up to 28.7 µM
# How it was run: as §1
# AS120 = assay: as above; conditions: P. falciparum in erythrocytes, SYBR Green DNA, 72 h; series mostly up to 28.7 µM
# How it was run: as §1
# ATS189 = assay: as above; conditions: P. falciparum in erythrocytes, SYBR Green DNA, 72 h; series mostly up to 28.7 µM
# How it was run: as §1
# C2A = assay: as above; conditions: P. falciparum in erythrocytes, SYBR Green DNA, 72 h; series mostly up to 28.7 µM
# How it was run: as §1
# ATS95 = assay: as above; conditions: P. falciparum in erythrocytes, SYBR Green DNA, 72 h; series mostly up to 28.7 µM
# How it was run: as §1
# [4] = measured here: PEO1 parental Z-AUC
# [5] = TFE3-RCC UOK109 viability, measured here: UOK109 Z-AUC
# [6] = TFE3-RCC viability, measured here: UOK124 Z-AUC
# [7] = TFE3-RCC viability, measured here: UOK145 Z-AUC
# [8] = at 12.8 µM (top of the series), parasite line A
# [9] = at 12.8 µM (top of the series), parasite line B
smiles,measurement,setting,value
COc1ccc(CC2=NN3C([C@@H](CCc4ccccc4)[C@@H](C)O)=NC(C)C3C(=O)N2)cc1OC (some centres not stated),Z-AUC,[1],-0.34 (inactive)
same,Z-AUC,[1]; [4],0.752
same,Z-AUC,[1]; measured here: PEO4 Z-AUC,0.704
same,z-score,[2]; [5],1.24
same,z-score,[2]; [6],0.967
same,z-score,[2]; [7],0.717
Oc1cccc(-c2nc(N3CCOCC3)c3oc4ncccc4c3n2)c1,Z-AUC,[1],-0.82 (inactive)
same,Z-AUC,[1]; [4],-0.749
same,Z-AUC,[1]; measured here: PEO4 Z-AUC,-0.797
same,Potency,[2]; TFE3-RCC UOK109 viability,4.81 µM (active)
same,z-score,[2]; [5],-1.31
same,z-score,[2]; [6],-1.8
same,z-score,[2]; [7],-2.03
CCCS(=O)(=O)Nc1ccc(F)c(C(=O)c2c[nH]c3ncc(Cl)cc23)c1F,Z-AUC,[1],-0.11 (inactive)
same,Z-AUC,[1]; [4],0.791
same,Z-AUC,[1]; measured here: PEO4 Z-AUC,0.927
CCC(C)N(C)C(=O)c1cc2ccccc2c(-c2ccccc2Cl)n1 (configuration not stated),Z-AUC,[1],-0.72 (inactive)
same,Z-AUC,[1]; [4],-0.771
same,Z-AUC,[1]; measured here: PEO4 Z-AUC,-0.805
same,z-score,[2]; [5],0.652
same,z-score,[2]; [6],0.425
same,z-score,[2]; [7],-0.135
NCCc1ccc(O)c(O)c1,Z-AUC,[1],0.293 (inactive)
same,Z-AUC,[1]; [4],0.902
same,Z-AUC,[1]; measured here: PEO4 Z-AUC,0.891
same,z-score,[2]; [5],0.759
same,z-score,[2]; [6],0.079
same,z-score,[2]; [7],0.506
same,"activity, negative = inhibition","[3]; at 28.7 µM (top of the series), parasite line A",-7.96% (inactive)
same,"activity, negative = inhibition","[3]; at 28.7 µM (top of the series), parasite line B",1.48% (inactive)
same,Potency,3D7,inactive
same,Potency,7G8,inactive
same,Potency,AA1029,inactive
same,Potency,AS120,inactive
same,Potency,ATS189,inactive
same,Potency,C2A,inactive
NC(=O)c1ccc(-c2nc(-c3ccc4c(c3)OCO4)c(-c3ccccn3)[nH]2)cc1,Z-AUC,[1],0.53 (inactive)
same,Z-AUC,[1]; [4],1.15
same,Z-AUC,[1]; measured here: PEO4 Z-AUC,0.909
same,z-score,[2]; [5],0.874
same,z-score,[2]; [6],1.69
same,z-score,[2]; [7],0.197
Cc1oncc1C(=O)Nc1ccc(C(F)(F)F)cc1,Z-AUC,[1],0.594 (inactive)
same,Z-AUC,[1]; [4],0.454
same,Z-AUC,[1]; measured here: PEO4 Z-AUC,0.504
same,"activity, negative = inhibition",[3]; [8],-4.31% (inactive)
same,"activity, negative = inhibition",[3]; [9],9.52% (inactive)
same,Potency,3D7,inactive
same,Potency,7G8,3.55 µM (active)
same,Potency,AA1029,inactive
same,Potency,AS120,inactive
same,Potency,ATS189,inactive
same,Potency,ATS95,inactive
same,Potency,C2A,inactive
C1COC(NC(C2CC2)C2CC2)=N1,Z-AUC,[1],-0.361 (inactive)
same,Z-AUC,[1]; [4],-0.558
same,Z-AUC,[1]; measured here: PEO4 Z-AUC,-0.616
same,z-score,[2]; [5],0.422
same,z-score,[2]; [6],0.218
same,z-score,[2]; [7],0.0437
same,Potency,[3]; parasite line A,7.94 µM (active)
same,Potency,3D7,inactive
same,Potency,7G8,12.6 µM (active)
same,Potency,AS120,12.6 µM (active)
same,Potency,ATS189,inactive
C#Cc1cccc(Nc2ncnc3cc(OCCOC)c(OCCOC)cc23)c1,Z-AUC,[1],-0.425 (inactive)
same,Z-AUC,[1]; [4],-1.02
same,Z-AUC,[1]; measured here: PEO4 Z-AUC,-0.978
same,Potency,[2]; TFE3-RCC UOK109 viability,0.0526 µM (active)
same,z-score,[2]; [5],-2.56
same,z-score,[2]; [6],-1.06
same,z-score,[2]; [7],-1.55
same,Potency,3D7,8.91 µM (active)
same,Potency,7G8,11.2 µM (active)
same,Potency,AA1029,8.91 µM (active)
same,Potency,AS120,11.2 µM (active)
c1ccc([C@H]2CN3CCSC3=N2)cc1,Z-AUC,[1],-0.761 (inactive)
same,Z-AUC,[1]; [4],-0.401
same,Z-AUC,[1]; measured here: PEO4 Z-AUC,-0.638
same,z-score,[2]; [5],0.343
same,z-score,[2]; [6],0.703
same,z-score,[2]; [7],0.523
Nc1nc2c(ncn2COCCO)c(=O)[nH]1,Z-AUC,[1],-0.761 (inactive)
same,Z-AUC,[1]; [4],-0.588
same,Z-AUC,[1]; measured here: PEO4 Z-AUC,-0.538
same,z-score,[2]; [5],0.456
same,z-score,[2]; [6],1.73
same,z-score,[2]; [7],0.51
same,"activity, negative = inhibition",[3]; [8],8.65% (inactive)
same,"activity, negative = inhibition",[3]; [9],-5.76% (inactive)
same,Potency,3D7,inactive
same,Potency,7G8,inactive
same,Potency,AA1029,inactive
same,Potency,AS120,inactive
same,Potency,ATS189,inactive
same,Potency,ATS95,inactive
same,Potency,C2A,inactive
